Experimental data: PubChem BioAssay (EPA / NIEHS)
Active and inactive are the calls of the source. Rule for the calls: active = hit-call score of the fitted dose curve at least 0.9, where 1 is the maximum; inactive = score below 0.9.

Key:
Conditions in all cases: mRNA level, 48 h; actives raise or lower the signal
[1] = read-out: Early growth response protein 1 (EGR1) transcription factor, EGR1 (gene 1958); experiment: LTEA_HepaRG_EGR1: Life Technologies and Expression Analysis (LTEA) Assay for Early growth response protein 1 (EGR1) transcription factor using HepaRG (AID 2283490)
How it was run: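 Read-out is EGR1 mRNA level by qRT-PCR, normalized to three housekeeping genes and analysed for gain or loss of signal against 0.5% DMSO. Source cells: human HepaRG, treated 48 h at up to 100 uM in half-log dilutions.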

[2] = read-out: Ezrin (EZR), EZR (gene 7430); experiment: LTEA_HepaRG_EZR: Life Technologies and Expression Analysis (LTEA) Assay for Ezrin (EZR) using HepaRG (AID 2283491)
How it was run: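 Read-out is EZR transcript level by qRT-PCR, normalized to three housekeeping genes and fitted bidirectionally against the DMSO control. Human HepaRG cells received test chemicals for 48 h at eight half-log concentrations up to 100 uM in 0.5% DMSO.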

[3] = read-out: Cytochrome P450 3A7 (Homo sapiens) (UniProt P24462); experiment: LTEA_HepaRG_CYP3A7: Life Technologies and Expression Analysis (LTEA) Assay for CYP3A7 using HepaRG (AID 2283492)
How it was run: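 qRT-PCR of CYP3A7 in HepaRG lysates after 48 h treatment; concentration-response (8 points, max 100 uM) analysed bidirectionally relative to 0.5% DMSO controls.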

[4] = read-out: CYP3A5 (gene 1577); experiment: LTEA_HepaRG_CYP3A5: Life Technologies and Expression Analysis (LTEA) Assay for CYP3A5 using HepaRG (AID 2283493)
How it was run: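 Differentiated HepaRG cells in serum-free induction medium were dosed 48 h with test chemicals (8-point half-log series, top 100 uM, 0.5% DMSO, duplicate). CYP3A5 mRNA measured by qRT-PCR, normalized to ACTB, GAPDH, POLR2A; bidirectional fit versus DMSO.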

[5] = read-out: Fatty Acid-Binding Protein 1 (FABP1), FABP1 (gene 2168); experiment: LTEA_HepaRG_FABP1: Life Technologies and Expression Analysis (LTEA) Assay for Fatty Acid-Binding Protein 1 (FABP1) using HepaRG (AID 2283494)
How it was run: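 HepaRG, 48 h post-plating switched to serum-free induction medium, then dosed 48 h (duplicate, 8 pts, ≤100 uM, 0.5% DMSO). RNA → Fluidigm TaqMan qRT-PCR, FABP1 normed to ACTB/GAPDH/POLR2A. Bidirectional curve fit vs DMSO.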

[6] = read-out: Glutathione S-Transferase (GSTA2), GSTA2 (gene 2939); experiment: LTEA_HepaRG_GSTA2: Life Technologies and Expression Analysis (LTEA) Assay for Glutathione S-Transferase (GSTA2) using HepaRG (AID 2283497)
How it was run: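 HepaRG, 48 h dosing, 8-pt half-log CRC from 100 uM, 0.5% DMSO vehicle, n=2; RNA → Fluidigm TaqMan qRT-PCR; GSTA2 vs ACTB/GAPDH/POLR2A; gain/loss fit vs DMSO.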

[7] = read-out: growth arrest and DNA damage 45 (GADD45G), GADD45G (gene 10912); experiment: LTEA_HepaRG_GADD45G: Life Technologies and Expression Analysis (LTEA) Assay for growth arrest and DNA damage 45 (GADD45G) using HepaRG (AID 2283499)
How it was run: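 Concentration-response in HepaRG: 48 h dosing, 0.5% DMSO, highest level 100 uM. GADD45G expression by qRT-PCR, normalised to endogenous controls; bidirectional fit to DMSO.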

[8] = read-out: Glutathione S-transferase M3 (GSTM3), GSTM3 (gene 2947); experiment: LTEA_HepaRG_GSTM3: Life Technologies and Expression Analysis (LTEA) Assay for Glutathione S-transferase M3 (GSTM3) using HepaRG (AID 2283501)
How it was run: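 Expression of GSTM3 is determined by qRT-PCR in human liver HepaRG cells treated 48 h with an 8-point half-log range from 100 uM in 0.5% DMSO.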

[9] = read-out: Heat shock 70 kDa protein 1 (HSPA1A), gene 3303; experiment: LTEA_HepaRG_HSPA1A: Life Technologies and Expression Analysis (LTEA) Assay for Heat shock 70 kDa protein 1 (HSPA1A) using HepaRG (AID 2283502)
How it was run: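 Differentiated human HepaRG cells in serum-free induction medium were exposed in duplicate for 48 h to eight concentrations (top 100 uM, half-log steps, 0.5% DMSO). HSPA1A mRNA was quantified by qRT-PCR, normalized to ACTB, GAPDH and POLR2A, and fitted bidirectionally against DMSO.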

[10] = read-out: Hypoxia-inducible factor 1-alpha (Homo sapiens) (UniProt Q16665); experiment: LTEA_HepaRG_HIF1A: Life Technologies and Expression Analysis (LTEA) Assay for Hypoxia-inducible factor 1 (HIF1A) Trancription factor using HepaRG (AID 2283503);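 note: HIF1A transcript by TaqMan qRT-PCR normalized to ACTB GAPDH and POLR2A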
How it was run: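 HepaRG, 48 h exposure, 8-pt half-log series from 100 uM, 0.5% DMSO vehicle, duplicates. Readout: HIF1A transcript by qRT-PCR (Fluidigm array), housekeeping-normalised. Bidirectional curve fit vs DMSO baseline.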

Cytochrome P450 3A7 (Homo sapiens), sequence (P24462 whole entry, looked up): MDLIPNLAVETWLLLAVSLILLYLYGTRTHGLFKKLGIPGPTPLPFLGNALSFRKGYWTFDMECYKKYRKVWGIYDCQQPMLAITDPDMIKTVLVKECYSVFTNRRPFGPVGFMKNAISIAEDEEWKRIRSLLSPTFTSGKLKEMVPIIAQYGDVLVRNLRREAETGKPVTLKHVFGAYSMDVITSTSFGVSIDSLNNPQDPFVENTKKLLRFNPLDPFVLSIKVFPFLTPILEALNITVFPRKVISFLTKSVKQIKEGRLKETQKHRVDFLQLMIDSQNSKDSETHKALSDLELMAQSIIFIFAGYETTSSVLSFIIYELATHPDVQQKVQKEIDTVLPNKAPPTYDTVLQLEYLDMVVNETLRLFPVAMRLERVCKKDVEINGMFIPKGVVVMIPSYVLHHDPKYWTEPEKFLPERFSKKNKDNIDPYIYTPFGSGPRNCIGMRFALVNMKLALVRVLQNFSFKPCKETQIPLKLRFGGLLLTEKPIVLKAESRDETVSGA
Hypoxia-inducible factor 1-alpha (Homo sapiens), sequence (Q16665 whole entry, looked up): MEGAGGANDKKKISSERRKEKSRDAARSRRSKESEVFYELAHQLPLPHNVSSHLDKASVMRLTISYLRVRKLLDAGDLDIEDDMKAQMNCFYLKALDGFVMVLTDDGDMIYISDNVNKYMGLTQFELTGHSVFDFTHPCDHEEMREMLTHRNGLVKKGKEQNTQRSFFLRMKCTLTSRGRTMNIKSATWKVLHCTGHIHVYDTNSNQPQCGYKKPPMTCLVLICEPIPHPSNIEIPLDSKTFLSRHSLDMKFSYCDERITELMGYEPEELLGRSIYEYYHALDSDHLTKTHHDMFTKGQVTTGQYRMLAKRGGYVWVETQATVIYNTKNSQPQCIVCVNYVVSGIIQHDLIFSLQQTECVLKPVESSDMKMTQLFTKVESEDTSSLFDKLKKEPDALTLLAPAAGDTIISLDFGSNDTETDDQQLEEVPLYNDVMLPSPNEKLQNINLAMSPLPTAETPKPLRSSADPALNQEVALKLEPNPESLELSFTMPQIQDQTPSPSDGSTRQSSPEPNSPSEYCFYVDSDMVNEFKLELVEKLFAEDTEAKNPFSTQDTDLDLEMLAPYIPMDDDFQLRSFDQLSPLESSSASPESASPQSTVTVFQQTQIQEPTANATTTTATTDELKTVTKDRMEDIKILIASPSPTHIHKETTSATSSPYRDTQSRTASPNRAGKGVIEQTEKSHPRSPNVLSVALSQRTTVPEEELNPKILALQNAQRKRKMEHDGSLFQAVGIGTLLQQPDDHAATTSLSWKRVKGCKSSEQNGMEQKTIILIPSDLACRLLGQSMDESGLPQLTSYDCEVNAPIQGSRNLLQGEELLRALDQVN

Compound	outcome [1]	outcome [2]	outcome [3]	outcome [4]	outcome [5]	outcome [6]	outcome [7]	outcome [8]	outcome [9]	outcome [10]	AC50 [1]	AC50 [2]	AC50 [4]	AC50 [5]	AC50 [6]	AC50 [9]	AC50 [10]	AC50 [3]
O=C(N[C@H]1CN2CCC1CC2)c1ccc2c(c1)OCCO2	inactive	inactive	inactive	inactive	inactive	inactive	inactive	inactive	inactive	inactive								
CN(C)C(=S)S	inactive	inactive	inactive	inactive	inactive	inactive	inactive	inactive	inactive	inactive								
O=C(O)C1(c2ccc3c(c2)OC[C@H](Cc2ccc(-c4ccccc4)cc2)[C@H]3O)CCCC1			inactive				inactive	inactive			81.7 µM (active)	63.1 µM (active)	77 µM (active)	83.9 µM (active)	80.1 µM (active)	78.2 µM (active)	82.3 µM (active)	
CCCCCCCCCCCCc1cccc(S(=O)(=O)O)c1	inactive	inactive		inactive	inactive	inactive	inactive	inactive								59.4 µM (active)	16.5 µM (active)	20.4 µM (active)
Oc1c(Cl)cc(Cl)cc1Cl	inactive	inactive			inactive	inactive	inactive	inactive	inactive	inactive								
Cc1cc(C)cc(C)c1	inactive	inactive	inactive	inactive	inactive	inactive	inactive	inactive	inactive	inactive								
Clc1cccc(Cl)c1	inactive	inactive	inactive	inactive	inactive	inactive	inactive	inactive	inactive	inactive								
CC(C)O.CC(C)O.OCCN(CCO)CCO.OCCN(CCO)CCO.[Ti]	inactive	inactive	inactive	inactive	inactive	inactive	inactive	inactive	inactive	inactive								
Oc1cc(Cl)c(Cl)cc1Cl	inactive	inactive	inactive	inactive	inactive	inactive	inactive		inactive	inactive								
CC(C)(C)c1ccccc1O	inactive	inactive		inactive	inactive	inactive	inactive	inactive	inactive	inactive								4.77 µM (active)
OCCN(CCO)CCO	inactive	inactive	inactive	inactive	inactive	inactive	inactive	inactive	inactive	inactive								
Clc1cccc(Cl)c1Cl	inactive	inactive	inactive	inactive	inactive	inactive	inactive	inactive	inactive	inactive								
N#Cc1cccnc1	inactive	inactive	inactive	inactive	inactive	inactive	inactive	inactive	inactive	inactive								
COc1ccccc1N	inactive	inactive	inactive	inactive	inactive	inactive	inactive	inactive	inactive	inactive								
